# Data as given in ChEMBL document CHEMBL1961873, “Compounds: GSK PKIS; Assays: Nanosyn kinase panel” (2012).
# Legend:
# [1] = target: Serine/threonine-protein kinase pim-2 (Homo sapiens) (UniProt Q9P1W9); conditions: at 1 µM;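 note: each value is a mean of the inhibition measurements against the kinase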
# [2] = target: Serine/threonine-protein kinase pim-3 (Homo sapiens) (UniProt Q86V86); conditions: at 0.1 µM
# [3] = target: Serine/threonine-protein kinase pim-3 (Homo sapiens) (UniProt Q86V86); conditions: at 1 µM
# [4] = target: T1, MAP kinase-activated protein kinase 5 (Homo sapiens) (UniProt Q8IW41); conditions: at 0.1 µM
# T1 sequence (whole entry): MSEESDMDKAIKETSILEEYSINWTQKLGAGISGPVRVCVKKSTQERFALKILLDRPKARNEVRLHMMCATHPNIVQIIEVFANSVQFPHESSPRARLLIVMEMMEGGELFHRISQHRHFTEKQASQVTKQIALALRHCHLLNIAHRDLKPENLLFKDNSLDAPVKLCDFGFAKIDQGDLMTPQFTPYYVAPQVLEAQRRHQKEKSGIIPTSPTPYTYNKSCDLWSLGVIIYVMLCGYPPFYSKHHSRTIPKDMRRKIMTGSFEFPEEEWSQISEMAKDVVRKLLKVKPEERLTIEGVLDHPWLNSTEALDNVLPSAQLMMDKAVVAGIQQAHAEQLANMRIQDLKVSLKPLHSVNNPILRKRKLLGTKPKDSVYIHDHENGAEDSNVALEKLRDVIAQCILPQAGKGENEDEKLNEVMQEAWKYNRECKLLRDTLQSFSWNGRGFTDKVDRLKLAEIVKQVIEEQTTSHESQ
# [5] = target: T1, MAP kinase-activated protein kinase 5 (Homo sapiens); conditions: at 1 µM
# [6] = target: Serine/threonine-protein kinase SIK1 (Homo sapiens) (UniProt P57059); conditions: at 0.1 µM
# Serine/threonine-protein kinase SIK1 (Homo sapiens), sequence (P57059 whole entry): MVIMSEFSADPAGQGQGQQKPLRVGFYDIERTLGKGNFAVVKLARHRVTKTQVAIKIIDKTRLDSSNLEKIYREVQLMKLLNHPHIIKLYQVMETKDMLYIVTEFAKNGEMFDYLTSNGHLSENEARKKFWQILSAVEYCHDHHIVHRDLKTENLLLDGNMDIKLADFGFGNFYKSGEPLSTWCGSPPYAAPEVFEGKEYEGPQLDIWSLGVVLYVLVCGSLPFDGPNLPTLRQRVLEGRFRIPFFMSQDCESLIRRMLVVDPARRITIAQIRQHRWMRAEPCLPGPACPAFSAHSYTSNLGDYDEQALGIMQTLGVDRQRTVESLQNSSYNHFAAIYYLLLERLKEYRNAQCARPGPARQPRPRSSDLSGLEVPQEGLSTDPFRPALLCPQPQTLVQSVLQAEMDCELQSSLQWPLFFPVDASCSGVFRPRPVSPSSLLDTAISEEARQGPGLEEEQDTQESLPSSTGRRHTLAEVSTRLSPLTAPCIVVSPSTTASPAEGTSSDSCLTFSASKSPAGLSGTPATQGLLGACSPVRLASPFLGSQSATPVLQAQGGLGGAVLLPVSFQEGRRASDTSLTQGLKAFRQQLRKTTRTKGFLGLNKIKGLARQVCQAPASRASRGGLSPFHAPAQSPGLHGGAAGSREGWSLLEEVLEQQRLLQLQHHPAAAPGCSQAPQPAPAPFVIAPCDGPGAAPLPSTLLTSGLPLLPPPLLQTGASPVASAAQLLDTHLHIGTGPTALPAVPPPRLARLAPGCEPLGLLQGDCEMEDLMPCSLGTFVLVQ
# [7] = target: Serine/threonine-protein kinase SIK1 (Homo sapiens) (UniProt P57059); conditions: at 1 µM
# [8] = target: Serine/threonine-protein kinase SIK2 (Homo sapiens) (UniProt Q9H0K1); conditions: at 0.1 µM
# Serine/threonine-protein kinase SIK2 (Homo sapiens), sequence (Q9H0K1 whole entry, looked up): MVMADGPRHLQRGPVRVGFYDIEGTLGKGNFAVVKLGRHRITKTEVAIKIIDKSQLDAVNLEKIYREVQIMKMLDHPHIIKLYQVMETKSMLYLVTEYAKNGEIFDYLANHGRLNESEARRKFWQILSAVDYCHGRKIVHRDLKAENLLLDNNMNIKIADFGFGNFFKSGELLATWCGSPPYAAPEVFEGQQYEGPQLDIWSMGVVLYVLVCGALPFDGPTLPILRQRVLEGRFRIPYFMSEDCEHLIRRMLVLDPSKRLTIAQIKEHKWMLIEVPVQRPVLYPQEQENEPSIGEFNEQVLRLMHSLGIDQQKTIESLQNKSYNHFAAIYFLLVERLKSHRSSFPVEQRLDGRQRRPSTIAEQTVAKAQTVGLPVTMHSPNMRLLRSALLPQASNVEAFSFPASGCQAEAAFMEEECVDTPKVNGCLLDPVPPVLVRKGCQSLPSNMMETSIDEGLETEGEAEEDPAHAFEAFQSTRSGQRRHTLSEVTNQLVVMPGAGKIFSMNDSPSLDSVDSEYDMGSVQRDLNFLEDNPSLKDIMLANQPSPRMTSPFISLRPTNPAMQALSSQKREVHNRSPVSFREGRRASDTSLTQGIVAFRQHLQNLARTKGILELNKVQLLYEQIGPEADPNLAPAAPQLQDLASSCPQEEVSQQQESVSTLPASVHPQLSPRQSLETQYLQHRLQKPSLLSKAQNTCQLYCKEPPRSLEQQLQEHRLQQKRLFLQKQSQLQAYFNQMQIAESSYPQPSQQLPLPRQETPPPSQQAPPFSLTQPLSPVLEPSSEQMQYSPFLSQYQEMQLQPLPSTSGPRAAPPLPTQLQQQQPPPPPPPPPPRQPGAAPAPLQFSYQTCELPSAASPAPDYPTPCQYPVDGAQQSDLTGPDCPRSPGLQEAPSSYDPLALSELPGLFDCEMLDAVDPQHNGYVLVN
# [9] = target: Serine/threonine-protein kinase SIK2 (Homo sapiens) (UniProt Q9H0K1); conditions: at 1 µM
# [10] = target: T2, Serine/threonine-protein kinase TBK1 (Homo sapiens) (UniProt Q9UHD2); conditions: at 0.1 µM
# T2 sequence (whole entry): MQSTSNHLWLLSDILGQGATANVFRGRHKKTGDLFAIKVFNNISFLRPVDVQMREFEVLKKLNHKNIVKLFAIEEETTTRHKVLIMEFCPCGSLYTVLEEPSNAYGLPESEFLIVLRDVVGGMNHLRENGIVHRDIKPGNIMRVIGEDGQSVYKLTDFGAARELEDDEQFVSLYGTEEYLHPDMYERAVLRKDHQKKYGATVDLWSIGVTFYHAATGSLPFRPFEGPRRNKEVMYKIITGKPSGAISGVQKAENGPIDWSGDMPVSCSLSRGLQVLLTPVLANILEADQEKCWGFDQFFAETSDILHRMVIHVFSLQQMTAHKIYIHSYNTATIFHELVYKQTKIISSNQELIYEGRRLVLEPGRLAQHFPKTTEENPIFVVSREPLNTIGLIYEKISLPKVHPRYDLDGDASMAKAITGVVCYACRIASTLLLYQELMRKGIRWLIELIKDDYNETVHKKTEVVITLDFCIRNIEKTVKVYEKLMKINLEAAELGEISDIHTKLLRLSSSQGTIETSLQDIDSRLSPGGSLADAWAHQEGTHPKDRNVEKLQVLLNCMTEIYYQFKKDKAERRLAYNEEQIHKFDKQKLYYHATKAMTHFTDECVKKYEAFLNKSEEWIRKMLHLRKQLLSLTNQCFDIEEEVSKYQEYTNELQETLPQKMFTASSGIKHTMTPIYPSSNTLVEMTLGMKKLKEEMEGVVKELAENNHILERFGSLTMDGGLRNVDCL
# [11] = target: T2, Serine/threonine-protein kinase TBK1 (Homo sapiens); conditions: at 1 µM
# [12] = target: T3, Testis-specific serine/threonine-protein kinase 1 (Homo sapiens) (UniProt Q9BXA7); conditions: at 0.1 µM
# T3 sequence (whole entry): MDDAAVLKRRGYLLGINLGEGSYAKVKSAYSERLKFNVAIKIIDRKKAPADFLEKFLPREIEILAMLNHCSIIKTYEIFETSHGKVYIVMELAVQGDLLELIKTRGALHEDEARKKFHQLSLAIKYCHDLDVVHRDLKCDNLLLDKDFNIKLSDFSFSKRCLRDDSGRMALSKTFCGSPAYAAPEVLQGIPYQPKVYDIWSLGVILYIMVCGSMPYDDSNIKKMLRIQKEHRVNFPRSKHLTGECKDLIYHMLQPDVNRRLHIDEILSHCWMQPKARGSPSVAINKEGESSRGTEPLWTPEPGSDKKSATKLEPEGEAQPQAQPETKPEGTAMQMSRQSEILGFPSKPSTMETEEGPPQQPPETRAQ
# [13] = target: T3, Testis-specific serine/threonine-protein kinase 1 (Homo sapiens); conditions: at 1 µM
# [14] = target: T4, Testis-specific serine/threonine-protein kinase 2 (Homo sapiens) (UniProt Q96PF2); conditions: at 0.1 µM
# T4 sequence (whole entry): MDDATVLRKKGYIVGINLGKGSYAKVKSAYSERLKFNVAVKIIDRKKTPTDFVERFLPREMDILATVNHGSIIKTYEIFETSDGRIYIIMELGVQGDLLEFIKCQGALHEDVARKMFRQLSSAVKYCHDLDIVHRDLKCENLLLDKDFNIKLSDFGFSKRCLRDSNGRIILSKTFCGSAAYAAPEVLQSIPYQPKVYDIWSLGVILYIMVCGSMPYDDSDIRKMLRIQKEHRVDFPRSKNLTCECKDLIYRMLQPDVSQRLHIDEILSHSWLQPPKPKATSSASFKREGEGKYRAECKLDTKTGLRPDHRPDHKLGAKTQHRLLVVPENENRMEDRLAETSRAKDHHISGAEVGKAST
# [15] = target: T4, Testis-specific serine/threonine-protein kinase 2 (Homo sapiens); conditions: at 1 µM
# [16] = target: Casein kinase I isoform alpha (Homo sapiens) (UniProt P48729); conditions: at 0.1 µM
# Casein kinase I isoform alpha (Homo sapiens), sequence (P48729 2-337 limits assumed): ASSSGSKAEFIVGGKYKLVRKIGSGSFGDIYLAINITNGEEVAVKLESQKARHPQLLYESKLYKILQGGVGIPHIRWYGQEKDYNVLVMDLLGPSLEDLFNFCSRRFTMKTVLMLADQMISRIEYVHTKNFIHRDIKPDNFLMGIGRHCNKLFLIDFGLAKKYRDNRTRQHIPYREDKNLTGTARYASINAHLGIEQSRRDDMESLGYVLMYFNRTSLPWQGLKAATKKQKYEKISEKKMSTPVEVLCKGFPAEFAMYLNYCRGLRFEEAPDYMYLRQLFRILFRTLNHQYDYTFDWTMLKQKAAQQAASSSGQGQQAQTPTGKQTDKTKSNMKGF
# [17] = target: Casein kinase I isoform alpha (Homo sapiens) (UniProt P48729); conditions: at 1 µM
# [18] = target: Casein kinase I isoform gamma-1 (Homo sapiens) (UniProt Q9HCP0); conditions: at 0.1 µM
# Casein kinase I isoform gamma-1 (Homo sapiens), sequence (Q9HCP0 whole entry, looked up, canonical isoform): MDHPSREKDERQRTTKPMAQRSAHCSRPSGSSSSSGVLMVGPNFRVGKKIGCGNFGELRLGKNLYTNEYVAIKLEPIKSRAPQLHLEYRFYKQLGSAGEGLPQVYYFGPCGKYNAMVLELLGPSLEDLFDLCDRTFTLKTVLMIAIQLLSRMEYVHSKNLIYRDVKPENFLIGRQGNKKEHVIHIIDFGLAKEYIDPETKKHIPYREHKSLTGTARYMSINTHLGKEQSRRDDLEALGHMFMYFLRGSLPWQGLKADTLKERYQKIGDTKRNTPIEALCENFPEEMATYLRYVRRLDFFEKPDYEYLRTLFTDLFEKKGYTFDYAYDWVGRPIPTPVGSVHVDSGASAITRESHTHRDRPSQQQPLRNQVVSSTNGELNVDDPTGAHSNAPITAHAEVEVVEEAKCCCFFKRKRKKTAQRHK
# [19] = target: Casein kinase I isoform gamma-1 (Homo sapiens) (UniProt Q9HCP0); conditions: at 1 µM
# [20] = target: Casein kinase I isoform gamma-2 (Homo sapiens) (UniProt P78368); conditions: at 0.1 µM;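 note: values are mean inhibition figures reported as part of the GSK PKIS dataset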
# Casein kinase I isoform gamma-2 (Homo sapiens), sequence (P78368 whole entry, looked up, canonical isoform): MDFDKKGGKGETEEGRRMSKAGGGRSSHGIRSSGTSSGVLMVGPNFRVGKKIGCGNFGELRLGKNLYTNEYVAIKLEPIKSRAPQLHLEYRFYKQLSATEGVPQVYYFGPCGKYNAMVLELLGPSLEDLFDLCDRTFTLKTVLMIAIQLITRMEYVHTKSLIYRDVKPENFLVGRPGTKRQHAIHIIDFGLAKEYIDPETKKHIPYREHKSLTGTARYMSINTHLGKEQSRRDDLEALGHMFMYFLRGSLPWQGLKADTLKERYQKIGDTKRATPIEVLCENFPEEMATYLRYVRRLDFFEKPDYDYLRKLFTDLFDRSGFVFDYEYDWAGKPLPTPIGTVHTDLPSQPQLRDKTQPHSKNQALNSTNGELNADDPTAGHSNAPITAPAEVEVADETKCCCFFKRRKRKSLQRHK
# Serine/threonine-protein kinase pim-2 (Homo sapiens), sequence (Q9P1W9 whole entry, looked up): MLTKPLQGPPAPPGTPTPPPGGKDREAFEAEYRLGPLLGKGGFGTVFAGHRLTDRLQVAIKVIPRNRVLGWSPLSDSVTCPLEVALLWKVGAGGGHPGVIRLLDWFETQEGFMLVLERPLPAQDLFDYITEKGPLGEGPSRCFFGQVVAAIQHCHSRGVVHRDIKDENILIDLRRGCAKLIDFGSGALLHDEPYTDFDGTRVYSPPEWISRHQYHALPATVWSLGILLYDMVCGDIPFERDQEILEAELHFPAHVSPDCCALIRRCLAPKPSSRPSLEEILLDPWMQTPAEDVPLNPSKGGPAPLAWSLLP
Compound,inhibition [1] [%],inhibition [2] [%],inhibition [3] [%],inhibition [4] [%],inhibition [5] [%],inhibition [6] [%],inhibition [7] [%],inhibition [8] [%],inhibition [9] [%],inhibition [10] [%],inhibition [11] [%],inhibition [12] [%],inhibition [13] [%],inhibition [14] [%],inhibition [15] [%],inhibition [16] [%],inhibition [17] [%],inhibition [18] [%],inhibition [19] [%],inhibition [20] [%]
OCc1ccc(-c2nc(-c3ccccn3)c(-c3ccc4c(c3)OCO4)[nH]2)cc1,1.41,-1.14,-3.44,1.17,-0.12,9,5.84,8.76,7.48,2.36,4.95,3.19,1.78,0.7,-1.56,9.48,43.3,4.27,5.16,3.01
NS(=O)(=O)c1ccc(N/N=C2\C(=O)Nc3ccc(Cl)cc32)cc1,2.1,0.5,4.86,1.31,3.24,3.88,10.9,3.51,10.6,2.27,9.93,4.37,6.32,3.29,2.98,3.27,4.21,2.59,3.4,2.56
COC(=O)c1cncc(/C=C/c2c(C)cc(O)cc2C)c1,0.09,0.93,3.35,1.73,2.57,19.2,84.3,5.81,20,1.26,3.98,2.95,5.68,0.9,0.8,1.49,4.06,3.02,4.65,2.68
Cc1ccc2c(-c3ccnc(Nc4cccc(C(F)(F)F)c4)n3)c(-c3ccccc3)nn2n1,-0.7,0.5,1.85,1.8,1.94,6.3,15.8,1.03,9.81,3.23,4.86,3.88,4.11,1.4,2.15,15.3,59.2,5,14,3.82
COC(=O)Nc1nc2cc(Oc3ccc(NC(=O)Nc4cccc(Br)c4)cc3)ccc2[nH]1,-0.13,-0.57,0.5,1.32,1.31,7.8,11.9,-0.32,7.96,-1.34,3.82,2.91,2.52,2.72,2.43,4.89,9.35,1.77,2.02,0.89
O=S(=O)(CCOCc1ccc(-c2ccc3ncnc(Nc4ccc(OCc5cccc(F)c5)c(Cl)c4)c3c2)o1)c1ccccc1,2.24,0.82,2.26,0.61,0.15,3.79,5.54,0.88,1.15,0.12,2.8,2.84,3.29,0.64,1.88,-0.6,-0.08,0.56,1.02,0.09
CN1CCN(C(=O)c2ccc(NC(=O)Nc3ccc(N(C)c4ccnc(Nc5ccc(CS(C)(=O)=O)cc5)n4)cc3)cc2)CC1,-0.35,0.13,2.14,1.17,1.29,3.16,17.6,-0.55,17.4,2.62,12.6,0.02,1.8,0.71,0.35,0.51,2.95,1.88,2.79,1.94
Nc1nccc(-c2c(-c3ccc(F)cc3)ncn2CCCN2CCOCC2)n1,1.68,2.11,1.36,1.45,4.08,2.84,6.36,7.84,11.6,0.96,4.85,3.5,3.45,2.07,2.83,6.3,27.3,3.45,5.49,2.84
O=C1Nc2ccccc2/C1=C/Nc1ccc2[nH]c(=O)[nH]c2c1,-0.46,-0.36,5.21,1.86,5,3.92,14.9,9.13,17.6,8.2,21.2,4.5,8.92,3.14,4.56,8.75,21.8,4.87,7.45,3.6
Cc1ccc2c(-c3ccnc(Nc4ccc5c(c4)OCCO5)n3)c(-c3ccc(C(F)(F)F)cc3)nn2n1,1.63,0.32,0.77,0.37,0.83,0.02,-0.13,10.8,0.48,0.84,4.69,1.7,2.26,0.67,0.47,0.54,-3.1,1.24,1.97,0.1
CS(=O)(=O)CCNCc1nc(-c2ccc3ncnc(Nc4ccc(OCc5cccc(C(F)(F)F)c5)cc4)c3c2)cs1,-0.33,-0.43,0.97,1.44,-0.14,4.28,0.42,1.04,2.49,2.22,0.57,2.83,2.19,0.45,0.58,0.49,4.64,1.2,2.03,0.96
CCn1c(-c2nonc2N)nc2c(C#CC(C)(C)O)nc(OCCNC)cc21,1.04,0.16,3.51,1.21,1.03,6.97,10.6,3.14,9.54,3.53,8.57,5.86,18,1.75,2.65,3.87,8.13,3.33,4.48,3.26
COc1cc(/C=N/Nc2ncnc3c2cnn3C(C)C)ccc1O,4.35,1.2,7.74,0.1,0.02,2.84,14.5,2.78,23.1,2.37,6.12,1.68,1.76,0.77,1.4,-0.04,0.99,1.74,3.2,1.49
